High-throughput results as filed in PubChem.
PAFAH2 FP inh – inhibitors of human PAFAH2. Q99487. recombinant PAFAH2, FP-rhodamine activity probe, fluorescence polarization. inhibition, % at 3.39 µM. 340,000 compounds, 0.99% hits. AID 492956;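 active = inhibition above the mean over all tested compounds plus 3 SD, cut at about 30% in these data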;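 note: inhibitors block probe labeling of enzyme so polarization drops; 0% = enzyme with DMSO and 100% = wells lacking PAFAH2 protein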
EBNA-1 inh – blocks EBNA-1 binding to DNA | EBNA-1 DNA binding, fluorescence polarization | inhibition, % at 14.8 µM | AID 1950 | 300,000 compounds, 0.34% hits; in the data active = inhibition above about 28%
rCAG binder – binds r(CAG) RNA repeats | inhibition, % at 3 µM | 370,000 compounds, 1.3% hits | r(CAG) RNA repeat, TO-PRO-1 dye displacement fluorescence;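 active = inhibition above the plate cutoff, the mean of all test compounds on that plate plus 3 SD, cut at about 35% in these data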;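 note: 0% = DMSO alone and 100% = 100 µM mitoxantrone as full dye displacement; higher means more dye released from RNA so lower well fluorescence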
PAFAH1B3 FP inh – PAFAH1B3 (human) inhibition. Q15102. recombinant PAFAH1B3, FP-rhodamine probe, fluorescence polarization. inhibition, % at 3.39 µM. 340,000 compounds, 0.28% hits. AID 492972;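 active = inhibition above the screen-wide average of all tested compounds plus 3 SD, cut at about 25% in these data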;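 note: 0% = enzyme with DMSO only and 100% = wells lacking PAFAH1B3 protein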
PAFAH1B2 inh – inhibitors of human PAFAH1B2; P68402; recombinant PAFAH1B2, FP-rhodamine activity probe, fluorescence polarization; inhibition, % at 3.39 µM; 340,000 compounds, 1.2% hits;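 active = inhibition above the mean of all tested compounds plus 3 SD, cut at about 24% in these data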;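 note: 0% = enzyme with DMSO and 100% = wells lacking PAFAH1B2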
Target sequence (P68402 whole entry, looked up): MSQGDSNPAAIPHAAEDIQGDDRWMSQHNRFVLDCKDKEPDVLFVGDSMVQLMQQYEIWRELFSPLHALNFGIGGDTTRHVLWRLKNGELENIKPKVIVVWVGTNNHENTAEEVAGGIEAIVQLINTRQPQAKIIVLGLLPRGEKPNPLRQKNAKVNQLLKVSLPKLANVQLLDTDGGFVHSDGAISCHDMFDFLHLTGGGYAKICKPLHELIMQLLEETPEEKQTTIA
ZTA counter – counter-screen for EBNA-1 inhibitors: inhibitors of Epstein-Barr virus ZTA; P03206; inhibition, % at 11 µM; AID 2234; ZTA-DNA binding, fluorescence polarization; 320,000 compounds, 0.15% hits; in the data active = inhibition above about 33%
Target sequence (P03206 whole entry, looked up): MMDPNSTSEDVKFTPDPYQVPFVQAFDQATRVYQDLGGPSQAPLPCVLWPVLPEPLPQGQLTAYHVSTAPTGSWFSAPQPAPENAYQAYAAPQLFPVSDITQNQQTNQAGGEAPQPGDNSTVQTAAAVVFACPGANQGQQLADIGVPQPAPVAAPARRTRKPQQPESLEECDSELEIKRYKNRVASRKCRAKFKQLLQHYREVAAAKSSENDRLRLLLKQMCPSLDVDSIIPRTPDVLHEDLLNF
rCAG binder conf – r(CAG) RNA repeat binding, confirmation. shares compounds with rCAG binder. TO-PRO-1 dye displacement fluorescence. inhibition, % at 3 µM. 4,300 compounds, 70% hits. AID 652065;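 active = inhibition above a per-plate cutoff, the mean inhibition of sample wells plus 3 SD, cut at about 35% in these data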;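 note: loss of TO-PRO-1 fluorescence as compound displaces dye from 1x1 AA loop RNA; 0% = DMSO only wells and 100% = 100 µM mitoxantrone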
DNA CAG counter – DNA CAG dye complex inhibition counter-screen | shares compounds with rCAG binder | d(CAG) DNA oligo TO-PRO-1 dye displacement, fluorescence | inhibition, % at 3 µM | 4,300 compounds, 94% hits | AID 652068;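 active = inhibition above its plate's cutoff, the mean test-well inhibition plus 3 SD, cut at about 4.8% in these data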;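 note: 0% = DNA dye mix with DMSO and 100% = 100 µM mitoxantrone; hits displace the dye from DNA and so lower well fluorescence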
dCAG dye DR – disrupts DNA CAG TO-PRO-1 complex in dose response; shares compounds with rCAG binder; IC50, µM; 250 compounds, 20% hits; AID 686960; DNA CAG/GTC duplex TO-PRO-1 dye displacement fluorescence; in the data active = IC50 below about 10 µM
* hit, by the source's call. An excerpt weighted towards active compounds, which were near 2.9% of everything screened.

`CCNc1nc2[nH]c(=O)c3c(c2s1)OC(N)=C(C#N)C3c1ccc(C)cc1` (stereo not drawn) gave PAFAH2 FP inh 9, EBNA-1 inh 11, rCAG binder 53*, PAFAH1B3 FP inh 2, PAFAH1B2 inh 6, ZTA counter 3, rCAG binder conf 27 and DNA CAG counter 14*.
CC1(C(=O)NS(=O)(=O)c2ccc3ccccc3c2)CCN1C(=O)Cc1ccc(-c2ccccc2)cc1 (stereo not drawn) was read as rCAG binder 81*, rCAG binder conf 77* and DNA CAG counter 36*.
For CCCC(=O)N1CCC1(C)C(=O)NS(=O)(=O)c1cc(C)ccc1F (stereo not drawn) the results were rCAG binder 2.
For O=C(NNC(=O)c1ccccc1O)c1ccc(Cl)c(S(=O)(=O)N2CCc3ccccc32)c1 the results were PAFAH2 FP inh 14, EBNA-1 inh 2, rCAG binder 48*, PAFAH1B3 FP inh 4, PAFAH1B2 inh 1, ZTA counter 10, rCAG binder conf 52* and DNA CAG counter 19*.
Screening Cc1ccc(-c2nc(CSCC(=O)N3CCN(C(=O)c4ccco4)CC3)c(C)o2)cc1 returned PAFAH2 FP inh 7, EBNA-1 inh -4, rCAG binder 5, PAFAH1B3 FP inh 2, PAFAH1B2 inh 0 and ZTA counter -9.
For CC(C)=C1C(=O)NN(c2ccc(F)c(Cl)c2)C1=O the results were PAFAH2 FP inh 10, EBNA-1 inh -9, rCAG binder 83*, PAFAH1B3 FP inh 0, PAFAH1B2 inh 2, ZTA counter 0, rCAG binder conf 19 and DNA CAG counter 6.8*.
`O=C(Nc1ccccc1C(=O)NC(Cc1ccc(O)cc1)C(=O)O)c1ccccc1` (stereo not drawn) gave PAFAH2 FP inh -3, EBNA-1 inh 1, rCAG binder 8, PAFAH1B3 FP inh -7, PAFAH1B2 inh -1 and ZTA counter 17.
For Cc1cc(C)c2nc(NNC(=O)c3ccc(S(=O)(=O)N4CCCC(C)C4)cc3)sc2c1 (stereo not drawn) the results were PAFAH2 FP inh -2, EBNA-1 inh 3, rCAG binder 47*, PAFAH1B3 FP inh 6, PAFAH1B2 inh 3, ZTA counter 4, rCAG binder conf 52* and DNA CAG counter 23*.
For O=C(COC(=O)c1c[nH]c(=O)[nH]c1=O)Nc1ccccc1Br the results were PAFAH2 FP inh -3, EBNA-1 inh -1, rCAG binder -4, PAFAH1B3 FP inh 11, PAFAH1B2 inh 8 and ZTA counter 5.
Screening O=[N+]([O-])c1cccc(-c2cc(-c3cc(Br)ccc3O)[nH]n2)c1 returned PAFAH2 FP inh 5, EBNA-1 inh -5, rCAG binder 37*, PAFAH1B3 FP inh 8, PAFAH1B2 inh 7, ZTA counter -7, rCAG binder conf 27 and DNA CAG counter 16*.
Screening Cc1ccc2nc(NNC(=O)c3ccc(S(=O)(=O)N4CCc5ccccc5C4)cc3)sc2c1 returned PAFAH2 FP inh -3, EBNA-1 inh 8, rCAG binder 51*, PAFAH1B3 FP inh 18, PAFAH1B2 inh 13, ZTA counter 7, rCAG binder conf 60* and DNA CAG counter 29*.
Screening O=S(=O)(Nc1nc2ccc(S(=O)(=O)N3CCCC3)cc2s1)c1ccc(F)cc1 returned PAFAH2 FP inh -6, EBNA-1 inh 3, rCAG binder 69*, PAFAH1B3 FP inh -3, PAFAH1B2 inh 3, ZTA counter 0, rCAG binder conf 52* and DNA CAG counter 20*.
COC[C@H]1CCCN1c1ccc2c(c1)O[C@@H](COCc1ccccc1)CN([C@H](C)c1ccccc1)S2(=O)=O was read as rCAG binder 7.
Screening COc1ccc(S(=O)(=O)Nc2cc(Sc3ncn[nH]3)c(O)c3ccccc23)cc1 returned rCAG binder 43*, rCAG binder conf 24 and DNA CAG counter 9.8*.
`COc1cc([N+](=O)[O-])cc(/C=C2/SC(=S)N(Cc3ccccc3)C2=O)c1O` gave PAFAH2 FP inh -61, EBNA-1 inh 6, rCAG binder 79*, PAFAH1B3 FP inh -91, PAFAH1B2 inh -99, ZTA counter 15, rCAG binder conf 95* and DNA CAG counter 85*.
`CCOC(=O)c1csc(NC(=O)Nc2cccc(Cl)c2)n1` gave PAFAH2 FP inh 6, EBNA-1 inh 19, rCAG binder 59*, PAFAH1B3 FP inh 6, PAFAH1B2 inh 4, ZTA counter 7, rCAG binder conf 50* and DNA CAG counter 28*.
Screening O=C(Nc1ccc2c(c1)OCO2)OC1CCC12CCC(c1ccccc1)CC2 (stereo not drawn) returned rCAG binder 5.
`COc1ccc(CCN2C(=O)COc3ccccc3C2C(=O)Nc2c(C)cccc2C)cc1OC` (stereo not drawn) gave rCAG binder 1.
CCCC[C@H](C(=O)N(C)c1cccc(OC)c1)[C@@H](O)c1ccc2ccccc2c1 was read as rCAG binder 2.
Screening C=CCN1C(=O)[C@@H](CC(=O)NCCc2ccccc2OC)[C@]2(C(=O)OCC)CCCCC/C=C/12 returned rCAG binder 5.
O=C(O)CC/C(=C\c1cccc(NC(=O)c2ccccc2Cl)c1)c1nc2ccccc2s1 was read as PAFAH2 FP inh -8, EBNA-1 inh 0, rCAG binder 61*, PAFAH1B3 FP inh 3, PAFAH1B2 inh -1, ZTA counter 6, rCAG binder conf 73*, DNA CAG counter 27* and dCAG dye DR inactive.
Screening COc1ccc(N(CC(=O)N/N=C/c2cc3ccc(OC)cc3nc2Cl)S(=O)(=O)c2ccccc2)cc1 returned EBNA-1 inh -20 and ZTA counter -12.
